Source: PubChem BioAssay (National Center for Advancing Translational Sciences (NCATS))
Shown are actives, neighbours in structure and some others; about 7.4% of the full set was active somewhere.
ELG1 genotoxic: genotoxicity induction in ELG1-luciferase HEK293T cells. HEK293T ELG1-luciferase reporter, luminescence, 16 h. AID 504466. 330,000 tested, 1.3% active. Potency, µM (doses to about 46 µM), without a hit: at the highest dose activity change, positive = activation, usual class: activators; also: % of control where 0% means no effect; nearly all actives have a fitted effect of over 60% in size
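ELG1-luciferase HEK293T cells, 2,000/well; compound pinned in; 16 hr, 37 °C, 5% CO2; ONE-Glo, 30 min RT; luminescence on CCD imager.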
FLuc modulator: counter-screen for miR-21 project: firefly luciferase inhibitors or activators | 360,000 tested, 6.9% active | purified FLuc, Km substrates, luminescence inhibition | AID 588342 | P08659 | Potency, µM (highest dose often 57.5 µM), for inactives: at the highest dose activity change, negative = inhibition, usual class: inhibitors;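 also: plate controls were vehicle for no effect and reference inhibitor for full effect; nearly all actives have a fitted effect of over 55% in size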
Target sequence (P08659 whole entry, looked up): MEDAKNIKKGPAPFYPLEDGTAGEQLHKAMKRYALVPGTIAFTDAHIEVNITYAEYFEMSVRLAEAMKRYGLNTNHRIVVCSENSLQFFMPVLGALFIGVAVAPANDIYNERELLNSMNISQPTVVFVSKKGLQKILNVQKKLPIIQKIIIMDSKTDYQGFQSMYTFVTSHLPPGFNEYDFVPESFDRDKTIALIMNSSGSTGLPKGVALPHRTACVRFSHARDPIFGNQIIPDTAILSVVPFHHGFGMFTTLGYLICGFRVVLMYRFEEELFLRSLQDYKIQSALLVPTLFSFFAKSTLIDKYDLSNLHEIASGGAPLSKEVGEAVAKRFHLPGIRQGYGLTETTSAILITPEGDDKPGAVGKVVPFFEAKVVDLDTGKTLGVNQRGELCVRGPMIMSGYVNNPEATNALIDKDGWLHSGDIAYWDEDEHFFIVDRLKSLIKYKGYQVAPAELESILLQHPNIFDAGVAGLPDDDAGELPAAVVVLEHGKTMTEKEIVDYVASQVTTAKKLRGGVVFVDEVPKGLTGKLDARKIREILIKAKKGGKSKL
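Purified P. pyralis luciferase, 10 nM final, with Km-level 10 uM D-luciferin and 10 uM ATP in 50 mM Tris acetate pH 7.5, 10 mM Mg acetate, 0.01% Tween-20, 0.05% BSA; 6-point qHTS titration about 60 µM downward; luminescence read.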
Rab9 promoter act: activates the Rab9 promoter | Potency, µM (top dose mostly 9.22 µM), for the others: top-dose activation, negative = inhibition, usual class: activators | AID 485297 | 320,000 tested, 2.8% active | Huh7 Rab9 promoter-luciferase reporter, luminescence, 24 h; also: % of control where 0% means no effect; nearly all actives have a fitted effect of over 60% in size
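Using Huh7 cells stably transfected with Rab9 promoter–luciferase, compounds were incubated 24 h at 37 °C, 5% CO2; luciferase luminescence was read 10 min after reagent addition.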
SMN2 splice up: increases expression of the SMN2 splice variant. HEK293 SMN2-luciferase splicing reporter, luminescence, 30-36 h. Potency, µM (titrated, usually from 46.1 µM), without a hit: top-dose activity change, positive = activation, actives largely listed as activators. 210,000 tested, 2.8% active. AID 1458; also: % of control where 0% means no effect; nearly all actives have a fitted effect of over 55% in size
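HEK293 cells carry an SMN2 minigene-luciferase reporter in which exon 7 inclusion puts luciferase in frame. Cells were seeded at 2000 cells/well, attached for 10-12 hours, then exposed to compounds for 30-36 hours at 37C before ONE-Glo luminescence.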
Luc counter: blocks Kinase-Glo luciferase, a counter-screen artifact; 200,000 tested, 0.28% active; Q27757; Kinase-Glo luciferase, ATP luminescence, 8 min; Potency, µM (series often up to 38.3 µM), for the others: at the highest dose activity change, negative = inhibition, hits mostly inhibitors; also: % is scaled to controls: 0 for no effect and ±100 for the full control effect; nearly all actives have a fitted effect of over 60% in size
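Light output from Kinase-Glo luciferase with luciferin and 10 uM ATP in 50 mM imidazole pH 7.2, KCl, MgCl2, Tween 20, BSA; compound pin-delivered, 8-min ambient incubation, then luminescence read.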
NPC1 promoter act: NPC1 promoter activation; AID 485313; Potency, µM (titrated, usually from 9.22 µM), without a hit: at the highest dose activation, actives largely listed as activators; Huh7 NPC1 promoter luciferase reporter, 24 h; 320,000 tested, 2.4% active; also: % of control where 0% means no effect; nearly all actives have a fitted effect of over 60% in size
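In 1536-well qHTS, Huh7 cells harboring an NPC1 promoter–luciferase construct received compound for 24 h; activation was quantified by luminescence following luciferase reagent addition.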
* = called active by the depositor; ? = inconclusive; . = no result given; [ ] = dose if it differs, or a comment. Calls follow the shape of the dose curve; as a rule, active = well fitted curve in the direction sought with a large enough effect; inconclusive = small, poorly fitted or top-dose-only effect, or another doubt; inactive = no such curve, though single readings can be large; an effect the other way counts as inactive or inconclusive. Potency is read from the fitted curve at half-maximal effect.

SMILES	ELG1 genotoxic	FLuc modulator	Rab9 promoter act	SMN2 splice up	Luc counter	NPC1 promoter act
CCS(=O)(=O)c1ccccc1C(=O)Nc1ccc(-c2nc3ccccc3s2)cc1	.	9.5µM*	.	.	.	.
Cc1ccc2n(n1)c(=O)c(Cc1ccccc1)c([O-])[n+]2-c1ccccc1	4%	4%	-1%	-25%	3%	0%
c1ccc(-c2nc(-c3ccco3)cs2)nc1	?	15µM*	3.5µM*	1%	-11%	26%
CN(C)S(=O)(=O)c1ccc(NC(=O)c2ccccn2)cc1	?	13µM*	1.6µM*	11µM*	-2%	2.5µM*
O=C(Cc1n[nH]c(=O)c2ccccc12)OCC(=O)c1ccc2c(c1)OCCO2	?	13µM*	-10%	-19%	0%	-8%
COc1ccc(/C=C2\SC(=O)N(CCC(=O)N3CCCCC3CCO)C2=O)cc1 (centres undefined)	-2%	9.5µM*	-1%	.	.	-4%
COc1ccc2c(c1)CCc1c(C(=O)NCCN3CCOCC3)noc1-2	2%	-16%	-3%	-6%	1%	-1%
Cc1cc(NC(=O)COc2ccccc2)ccc1Cl	?	27µM*	28%	.	.	?
Brc1ccc(NCc2cccc3ccccc23)nc1	-4%	?	6%	-36%	-3%	-17%
CC(=O)c1cccc(NC(=O)c2cnn(-c3cccc(C)c3)c2-n2cccc2)c1	.	0%	.	.	.	.
Cc1cccc(C(=O)Nc2cccc(C(=O)Nc3cc(C)ccn3)c2)c1	-6%	27µM*	20%	.	.	10%
CC(C)COC(=O)n1ccc(C(=O)N2CCCCC2)n1	-1%	2%	2%	-11%	0%	1%
O=C(Nc1nc(-c2nc3ccccc3s2)cs1)c1ccc(S(=O)(=O)N2CCOCC2)cc1	-13%	?	4.5µM*	.	.	3.2µM*
CC1CCCC(C)N1C(=O)c1cc(-c2ccc(Cl)c(Cl)c2)on1 (centres undefined)	13%	12µM*	?	27%	-2%	?
COc1ccc(C(=O)NNC(=O)c2ccncc2)cc1	1%	-5%	3%	-10%	-2%	0%
O=C(Nc1cccc(-c2cnc3ccccc3n2)c1)c1ccccc1	15%	-13%	17%	-9%	-1%	4%
O=C(CCc1ccccc1)Nc1ccc2ccccc2n1	?	6.7µM*	1.1µM*	13µM*	-2%	3.2µM*
CCCOc1ccc(C(=O)Nc2ccc(S(=O)(=O)Nc3onc(C)c3C)cc2)cc1	17%	8.5µM*	2%	-24%	-1%	3%
COc1ccc(-c2ccnc3nc(N4CCN(c5ccccc5)CC4)nn23)cc1	0%	-7%	-13%	1%	4%	-1%
Cc1cc(NC(C)c2ccccc2)n2ncc(-c3ccccc3)c2n1 (centres undefined)	?	12µM*	4µM*	.	.	2.5µM*
Cc1ccc(NC(=O)Nc2ccc(Cl)cn2)cc1	?	?	4µM*	11µM*	-1%	13%
Cc1ccccc1CSc1nnc(-c2ccncc2)o1	12%	?	17%	16%	-1%	9%
CCc1cc(=O)oc2cc(C)cc(OC(C)C(=O)NCc3cccnc3)c12 (centres undefined)	2%	2%	-2%	.	.	-1%
Cc1cccc2[nH]c(CCNC(=O)C3CCC(=O)N(CCc4cccc(F)c4)C3)nc12 (centres undefined)	0%	0%	5%	.	.	1%
COc1cc(NC(=O)CC(c2ccc(C)cc2)N2Cc3ccccc3C2=O)cc(OC)c1 (centres undefined)	.	4%	.	.	.	.
SMILES	ELG1 genotoxic	FLuc modulator	Rab9 promoter act	SMN2 splice up	Luc counter	NPC1 promoter act
Cc1ccc(C)c(N(C)C(=O)C2CCN(c3ncnc4c3nc3n4CCCCC3)CC2)c1	.	-2%	.	.	.	.
Cc1cc(-c2nnc(-c3cccc(C(F)(F)F)c3)o2)no1	15%	17µM*	?	.	.	?
Cc1ccc(-c2cc(C(=O)Nc3cccnc3)c3ccccc3n2)s1	-10%	9.5µM*	7%	.	.	13%
C/C(CC(=O)Nc1ccccn1)=N\NC(=O)c1ccccc1	4%	4%	-2%	?	-2%	1%
CCCCN(C(=O)c1cc(S(=O)(=O)N2CCOCC2)ccc1Cl)c1c(N)n(CC(C)C)c(=O)[nH]c1=O	-5%	4%	3%	.	.	-7%
CC1CCN(c2nc(-c3cccnc3)nc3scc(-c4ccccc4)c23)CC1	0%	-1%	0%	-20%	4%	2%
COc1ccc(-c2nnc(NC(=O)c3cc(C)on3)s2)cc1	?	12µM*	-1%	?	1%	9%
COc1ccc(S(=O)(=O)Nc2ccc(-n3cccc3)cc2)cc1	-8%	-16%	2%	5%	1%	9%
Brc1ccc(-c2cn3c(n2)SCC3)cc1	10µM*	5.4µM*	0.71µM*	10µM*	-6%	1.1µM*
CC(=O)Nc1ccc(NCC(=O)c2ccccc2)cc1	9%	15µM*	0%	.	.	-2%
Cc1ccc(C(O)c2nc3ccccc3n2C(C)C)cc1 (centres undefined)	-1%	-3%	-3%	-7%	5%	-2%
CCOc1ccc(-c2nc(C)c(C(C)=O)n2O)cc1	?	6.7µM*	?	13µM*	?	28%
CCCCn1c(-c2ccccc2)cnc1SCC(=O)NCCc1ccc(OC)c(OC)c1	4%	17µM*	2%	28%	0%	-2%
COc1ccc(CCNC(=O)c2ccc(Cn3c(=O)c4ccccc4n(Cc4cccc(Cl)c4)c3=O)cc2)cc1OC	.	1%	.	-27%	.	.
CCOC(=O)c1c(C)nc2cc(C)cc(C)n12	9%	?	12%	14%	-1%	0%
COc1c(C)cc(Br)cc1C(=O)Nc1cccc(NC(=O)c2ccco2)c1	-28%	-17%	-8%	0%	2%	-6%
O=C(Nc1ccc2ccccc2n1)c1ccccc1	?	2.4µM*	0.89µM*	.	.	2.2µM*
Cc1cccc(/C=c2\s/c(=C\C(=O)C(C)(C)C)[nH]c2=O)c1	-7%	?	16%	.	.	2%
O=C(Nc1cccc(-c2cn3ccccc3n2)c1)c1cnccn1	-2%	12µM*	29%	?	-5%	25%
Cc1ccc(-c2onc(C)c2C)cc1S(=O)(=O)NCc1ccco1	.	0%	.	.	.	.
COc1ccccc1C(=O)NC(=O)CSc1nnnn1C	1%	.	.	.	.	.
Cc1nn(Cc2cccc(F)c2)c(C)c1NC(=O)c1ccc(COc2ccccc2Cl)cc1	-24%	4%	3%	-67%	-4%	-3%
CCOc1cc(/C=N/NC(=O)c2ccc3c(c2)OCCO3)cc(Br)c1O	10%	21µM*	13%	.	.	9%
